Potency and outcome data for 15 compounds are collected here from PubChem BioAssay (NCATS).

Holding throughout (assay): qHTS profiling for inhibitors of Plasmodium falciparum proliferation (AID 504749); further: nearly all actives have a fitted effect of over 60% in size
Holding throughout (settings): P. falciparum in erythrocytes, SYBR Green DNA, 72 h; series mostly up to 28.7 µM
(In general: In qHTS, concentration-response curves come from the screen itself.)

In one assay the test system is CP269. The essentials:
(§1)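 P. falciparum-infected erythrocytes (0.3% parasitemia, 2.5% hematocrit) incubated with compound 72 h at 37 C, 5% CO2. Parasite DNA detected by SYBR Green after lysis, overnight at room temperature; normalised to 0.29 uM artemisinin and DMSO.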

A further assay relates to CP286. A digest of the protocol: as §1
The subject of the next assay is CP291. The essentials:
as §1

A further assay relates to CP305. A digest of the protocol: as §1
The test system of the next assay is CP315. The essentials:
as §1

In a further assay the test system is CP325. A digest of the protocol: as §1
The subject of the next assay is CP329. A digest of the protocol:
as §1

In another assay the test system is CP335. The essentials:
as §1

Another assay concerns DFO2036. A digest of the protocol:
as §1

Another assay deals with DIV14. The essentials: as §1
For the next assay, the system named is DIV17. The essentials: as §1
In a further assay the test system is DIV30. The essentials: as §1
The subject of a further assay is Dd2. The essentials:
as §1

For a further assay, the system named is ECU. The essentials:
as §1

In a further assay the test system is FAB9. A digest of the protocol: as §1
For the next assay, the system named is GB4. A digest of the protocol: as §1
For a further assay, the system named is HB3. The essentials: as §1
The subject of the next assay is ICS. A digest of the protocol:
as §1

For a further assay, the system named is JCK. A digest of the protocol:
as §1

In the next assay the test system is CP297. A digest of the protocol: as §1

Results filed as inconclusive are left out. Calls of active or inactive are those of the source. The call rests on the fitted dose curve; in most records, active means well fitted inhibition curve with a large enough effect; inconclusive means small, poorly fitted or top-dose-only effect; inactive means flat fitted curve, though single readings scatter.
Potency means the concentration at half of the fitted maximal effect.

Consider `N[C@@H]1CONC1=O`, for which the Potency result with CP269, in the assay with CP286, with CP291, in the assay on CP305, in the assay on CP315 and with CP325 was “inactive” throughout. The Potency result in the assay with CP335, in the assay with DFO2036, in the assay with DIV14, in the assay on DIV17, in the assay with DIV30 and in the assay on Dd2 was “inactive” throughout. Besides, the Potency result in the assay with ECU, in the assay with FAB9, in the assay with GB4, in the assay with HB3, with ICS and with JCK was “inactive” throughout. Also, in the assay with CP329, the call was inactive.

Turning to `CCOC(=O)C1=C[C@@]2(CC)CCCN3CCc4c(n1c1ccccc41)[C@H]32`, the Potency in the assay on CP269 is 10.7 µM (active); with CP291, 13.5 µM (active); with CP297 it was 12 µM (active); in the assay on CP305, 13.5 µM (active); with CP325, 9.53 µM (active); in the assay on CP335 it was 12 µM (active). The Potency is 13.5 µM (active) in the assay on DIV14, 7.57 µM (active) in the assay with DIV17, 12 µM (active) in the assay with DIV30 and 7.57 µM (active) in the assay on GB4.

Take `Oc1ccc(C2CNCCc3c2cc(O)c(O)c3Cl)cc1` (configuration not stated): the Potency result in the assay on CP269, in the assay with CP291, with CP297, with CP305, in the assay on CP315 and in the assay with CP325 was “inactive” each time. In addition, the Potency result in the assay on CP335, in the assay on DFO2036, in the assay with DIV14, in the assay with DIV17, with DIV30 and in the assay with Dd2 was “inactive” throughout. In addition, the Potency result in the assay on ECU, with FAB9, in the assay on HB3 and with JCK was “inactive” each time. For the same compound, the call in the assay with CP329 was inactive.

Consider `COc1ccc2nc(S(=O)Cc3ncc(C)c(OC)c3C)[nH]c2c1` (configuration not stated), for which the Potency result with CP269, with CP286, with CP291, in the assay with CP297, in the assay with CP305 and with CP315 was “inactive” throughout. Besides, the Potency entry in the assay on CP325, with CP335, in the assay on DFO2036, with DIV30, in the assay on Dd2 and in the assay on ECU was “inactive” each time. Besides, the Potency result with FAB9, in the assay with HB3 and in the assay with JCK was “inactive” throughout. Moreover, the compound was classed as inactive with CP329. The Potency in the assay on ICS was 14.1 µM (active).

In the case of `C#Cc1cccc(Nc2ncnc3cc(OCCOC)c(OCCOC)cc23)c1`, the Potency result in the assay on CP305, in the assay on CP315, in the assay with Dd2, in the assay on FAB9 and in the assay on JCK was “inactive” each time. The outcome with CP329 was inactive. Also, the figures for the Potency in the assay with DIV14, in the assay with DIV17 and with ICS were 8.49 µM (active), 15.1 µM (active) and 11.2 µM (active), respectively.

For the compound `CCOC(=O)C1=C[C@]2(CC)CCCN3CCc4c(n1c1ccccc41)[C@@H]32`, the Potency in the assay on CP269 is 13.5 µM (active); in the assay on CP297, 13.5 µM (active); with DIV14, 12 µM (active); with DIV17, 15.1 µM (active); with DIV30, 13.5 µM (active); in the assay with ICS, 8.91 µM (active).

Turning to `Clc1ccc(Nc2nnc(Cc3ccncc3)c3ccccc23)cc1`, the Potency entry in the assay with CP269, in the assay with CP291, in the assay on CP297, with CP305, in the assay on CP315 and in the assay on CP325 was “inactive” each time. Besides, the Potency result with DFO2036, in the assay on FAB9, with GB4, in the assay on HB3 and in the assay with JCK was “inactive” throughout. The compound was called inactive in the assay with CP329. Also, in the assay on ECU, the Potency is 14.1 µM (active).

For `NC[C@H](O)c1ccc(O)c(O)c1`, the Potency result in the assay on CP269, in the assay on CP286, in the assay on CP291, with CP297, with CP305 and in the assay with CP315 was “inactive” each time. The Potency result with CP325, in the assay with CP335, with DFO2036, in the assay with DIV17, with DIV30 and in the assay on Dd2 was “inactive” each time. The Potency entry in the assay on ECU, with FAB9, with GB4, in the assay on HB3, in the assay with ICS and in the assay on JCK was “inactive” in each case. For the same compound, the call with CP329 was inactive.

With `CC(C)C[C@H](NC(=O)[C@@H](O)[C@H](N)Cc1ccccc1)C(=O)O`, the Potency is 9.53 µM (active) in the assay on CP269; 5.01 µM (active) with CP286; 5.36 µM (active) with CP291; 8.49 µM (active) in the assay on CP297; 6.01 µM (active) with CP305; 12 µM (active) with CP315. Also, the Potency is 6.75 µM (active) with CP325; 6.01 µM (active) with CP335; 5.62 µM (active) in the assay on DFO2036; 4.78 µM (active) with DIV14; 6.75 µM (active) in the assay with DIV17; 6.01 µM (active) in the assay on DIV30. Moreover, the Potency in the assay on Dd2 is 3.16 µM (active); in the assay on ECU it was 7.94 µM (active); with FAB9, 10 µM (active); in the assay on GB4, 4.78 µM (active); in the assay with ICS it was 4.47 µM (active).

In the case of `O=C1CCc2cc(OCCCCc3nnnn3C3CCCCC3)ccc2N1`, the Potency result with CP269, in the assay on CP286, in the assay with CP291, with CP297, in the assay on CP305 and in the assay on CP315 was “inactive” each time. The Potency entry in the assay with CP325, in the assay on CP335, in the assay on DIV14, in the assay on DIV17, with DIV30 and with GB4 was “inactive” in each case. The Potency result in the assay on ICS and in the assay on JCK was “inactive” in each case. In the assay on CP329, the outcome was inactive.

Turning to `NC(N)=NC(=O)c1nc(Cl)c(N)nc1N`, the Potency result in the assay with CP297 and with CP315 was “inactive” throughout. For the same compound, the compound was called inactive in the assay with CP329. Also, the Potency in the assay on DIV14 is 9.53 µM (active); in the assay with DIV17, 6.75 µM (active); in the assay on GB4, 15.1 µM (active); in the assay with HB3 it was 11.2 µM (active); in the assay with ICS it was 2.24 µM (active).

Turning to `CC(c1cc2ccccc2s1)N(O)C(N)=O` (configuration not stated), the Potency result in the assay with CP269, in the assay with CP286, with CP291, with CP297, in the assay on CP305 and in the assay with CP325 was “inactive” throughout. Also, the Potency result with CP335, in the assay with DFO2036, with DIV14, with DIV17, in the assay on DIV30 and in the assay with Dd2 was “inactive” throughout. In addition, the Potency entry with ECU, with FAB9, in the assay on GB4, in the assay on HB3, in the assay on ICS and in the assay with JCK was “inactive” in each case. Further, the outcome with CP329 was inactive.

For the compound `CCCc1nc2c(C)cc(-c3nc4ccccc4n3C)cc2n1Cc1ccc(-c2ccccc2C(=O)O)cc1`, the Potency is 11.2 µM (active) with CP286; 6.01 µM (active) with CP335; 0.675 µM (active) in the assay with DIV17; 5.01 µM (active) in the assay on Dd2; 10 µM (active) in the assay with HB3; 0.631 µM (active) in the assay on ICS. Also, the Potency entry in the assay on CP305, in the assay with CP315, with CP325 and with FAB9 was “inactive” throughout. Besides, the outcome in the assay on CP329 was inactive.

For `CCOC(=O)N1CCC(=C2c3ccc(Cl)cc3CCc3cccnc32)CC1`, the Potency in the assay on CP297 was 13.5 µM (active); in the assay on DIV14, 7.57 µM (active); in the assay with DIV17, 9.53 µM (active); with DIV30, 13.5 µM (active); with ECU, 12.6 µM (active); with GB4, 12 µM (active). Also, the Potency in the assay on ICS is 2.24 µM (active). Moreover, the Potency result in the assay with DFO2036 and in the assay with FAB9 was “inactive” in each case.

In the case of `Cc1c(C)c2c(c(C)c1O)CCC(C)(COc1ccc(CC3SC(=O)NC3=O)cc1)O2` (configuration not stated), the Potency result with CP286, in the assay on CP291, with CP305, in the assay with CP315, in the assay on CP325 and in the assay on CP335 was “inactive” each time. The Potency entry in the assay with DFO2036, with FAB9, with HB3 and in the assay with JCK was “inactive” each time. Moreover, in the assay on CP329, the compound was called inactive. Further, the Potency in the assay on DIV14 was 15.1 µM (active); with GB4, 12 µM (active).
